The source of these data is PubChem BioAssay (NCI).

Holding throughout (experiment): NCI-60 one-dose screen, 48 h (100 = growth as untreated, 0 = no growth, -100 = all killed)
Common to all, as to details: 10 µM unless noted

The test system of assay [1] is NCI-H23 lung.
Assay [2] deals with NCI-H226 lung.
Assay [3] relates to NCI-H322M lung.
The subject of assay [4] is HOP-62 NSCLC.
Assay [5] deals with NCI-H460 lung.
In assay [6] the test system is HOP-92 NSCLC.
For assay [7], the system named is NCI-H522 lung.
Assay [8] relates to A549/ATCC NSCLC.
Assay [9] has as its system 786-0 renal.
In assay [10] the test system is COLO 205 colon.

Molecules are shown by their SMILES. About 83,000 compounds went through this panel and 20% of them were active in at least one assay; those are over-represented in the sample as a whole.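 Single-concentration screen, 48 h exposure, 96-well plates. Endpoint: percent growth. Below 10 = active.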 Values without a mark were called inactive. Activity calls are given as the source filed them.

On to `CN1C(=O)/C(=C/c2ccc(C(=O)Nc3ncc(Cc4cccc(Cl)c4)s3)cc2)SC1=S`, for which the growth in assay [1] was 59.5%; in assay [2] it was 64.5%; in assay [3] it was 76.2%; in [4] it was 62.9%; in [5], 20.3%; in assay [6] it was 71.9%. Besides, the growth in assay [7] is 57.5%; in assay [8], 56%; in assay [9], 63.4%; in assay [10], 57.8%.

In the case of `COc1ccc(-c2ccc(-c3ccc(C(=N)N)nc3)s2)cc1Cl`, the growth in [1] was 41.2%; in assay [2], 77.7%; in assay [3], 15.7%; in assay [4], -30.8% (active); in assay [5] it was -80.3% (active); in [6], 84.4%. Also, the growth in assay [7] is -47.3% (active); in assay [8], -32.3% (active); in assay [9], -89.7% (active); in assay [10] it was -56% (active).

In the case of `Cn1cc(-c2csc(-c3cn(CCCN4CCOCC4)c4ccccc34)n2)c2cccnc21`, the growth in assay [1] was 88.3%; in [2], 75.7%; in [3], 95.6%; in assay [4], 97.4%; in assay [5], 88.5%; in assay [6], 67.7%. Further, the growth in [7] is 67.9%; in assay [8], 79.3%; in [9] it was 74.4%; in assay [10] it was 73.9%.

Take `CC1(C)CC[C@]23CC[C@]4(C)[C@H](CC[C@@H]5[C@@]6(C)C/C(=C/c7ccncc7)C(=O)C(C)(C)[C@@H]6CC[C@]54C)[C@H]2[C@H]1OC3`: the growth in assay [1] is 91.8%; in assay [2] it was 90.9%; in assay [3], 90.9%; in assay [4], 91%; in [5], 75.8%; in assay [6], 72.4%. Further, the growth was 76.4% in [7], 76.5% in assay [8], 88.5% in assay [9] and 68.5% in assay [10].

In the case of `CC(C)N1C(=O)/C(=c2\sc3n(c2=O)C2C(NN=3)N(C)C(=O)N2C)c2ccccc21` (stereo not given), the growth in assay [1] is 74.6%; in assay [2], 83%; in assay [3] it was 91.6%; in assay [4] it was 74.7%; in [5], 62.2%; in assay [6] it was 42.9%. The growth was 33.9% in assay [7], 50.8% in assay [8], 62.7% in assay [9] and 91.1% in assay [10].

Take `CSc1nn2c(-c3ccc4ccccc4c3)ccnc2c1C#N`: the growth was 33.1% in assay [1]; 24.9% in [2]; 56.2% in assay [3]; 18.6% in assay [4]; -29.6% (active) in assay [5]; 33.8% in assay [6]. Besides, the growth is -23.4% (active) in [7], 5.43% (active) in assay [8], 22.2% in [9] and 17% in [10].

Regarding `CCOC(=O)c1c(C)nc2c(c1N)/C(=C/c1ccc(OC)cc1)C(=O)N2Cc1ccccc1`, the growth in assay [1] was 59.2%; in assay [2], 86.1%; in [3], 74.9%; in assay [4] it was 58.1%; in assay [5] it was 41.1%; in [6] it was 45%. Also, the growth in assay [7] was 66.3%; in assay [8], 63.4%; in assay [9], 64.4%; in assay [10], 73.7%.

Turning to `Clc1c(Cl)[n+](Cc2ccc3ccccc3c2)cn1Cc1ccc2ccccc2c1`, the growth in assay [1] is 32.8%; in assay [2] it was 44.4%; in [3], 51%; in assay [4], -27.6% (active); in assay [5], 26.1%; in [6], -12.1% (active). The growth in [7] was -52.5% (active); in assay [8] it was 52.5%; in [9], -8.06% (active); in assay [10], -73.9% (active).

Regarding `O=C(Cn1nnc2ccccc21)N/N=C/c1c[nH]c2ccccc12`, the growth is 71% in assay [1]; 77% in assay [2]; 80% in [3]; 36.6% in assay [4]; 21% in assay [5]; 57.7% in assay [6]. Moreover, the growth in assay [7] was 18.1%; in assay [8], 49%; in assay [9], 58%; in assay [10], 37.2%.

Take `O=C(CN1CCN(c2cc3c(cc2F)c(=O)c(C(=O)O)cn3C2CC2)CC1)N/N=C/c1ccco1`: the growth is 104% in assay [1]; 94.1% in [2]; 95% in [3]; 82.8% in assay [4]; 105% in assay [5]; 87.9% in assay [6]. The growth was 93.5% in [7], 90.6% in [8], 96.4% in assay [9] and 102% in assay [10].

For the molecule `O=C1Nc2ccccc2C1(c1c[nH]c2ccccc12)c1c[nH]c2ccccc12`, the growth in assay [1] was -13.5% (active); in [2], 8.63% (active); in assay [3], -15.6% (active); in [4], 49.3%; in assay [5] it was 70.6%; in [6] it was -6.64% (active). The growth was 21.6% in assay [7], 58.7% in [8], 83.7% in assay [9] and -27.7% (active) in assay [10].

With `Nc1nc(N)c(N=Nc2ccccc2)c(-c2ccccc2)n1`, the growth is 65.4% in assay [1]; 55.4% in assay [2]; 70.1% in assay [3]; 46.9% in [4]; 48.7% in assay [5]; 38.8% in [6]. Further, the growth is 49.2% in assay [7], 63.8% in assay [8], 60.7% in assay [9] and 65.8% in assay [10].

As to `O=C(/C=C(O)/C=C/c1cccc2[nH]ccc12)/C=C/c1cccc2[nH]ccc12`, the growth in [1] is 80.5%; in assay [2] it was 99.5%; in assay [3] it was 98.9%; in assay [4] it was 76.4%; in [5] it was 98.3%; in assay [6] it was 62.1%. The growth was 34% in assay [7], 87.5% in assay [8], 86% in assay [9] and 55.8% in assay [10].

Regarding `Oc1c(CN2CCOCC2)cc(COCc2ccccc2)c2cccnc12`, the growth is 39.1% in assay [1]; 43.4% in [2]; 14.7% in assay [3]; 10.7% in assay [4]; 16.1% in assay [5]; 62.4% in assay [6]. Besides, the growth was 4.41% (active) in [7], 26.5% in assay [8], 32.6% in [9] and 62.8% in assay [10].

As for `NC1(CO)COC(c2ccccc2)OC1` (stereo not given), the growth in assay [1] is 109%; in assay [2], 103%; in assay [3] it was 100%; in assay [4], 104%; in [5], 108%; in [6] it was 96.7%. Moreover, the growth was 87.1% in assay [7], 101% in [8], 106% in assay [9] and 107% in assay [10].

For the molecule `C=CC(=O)Nc1ccc(Nc2nccc(-c3ccc(N4CCCC4)c(C#N)c3)n2)cc1`, the growth was 62.1% in [1]; 52.7% in [2]; 41.2% in assay [3]; 19.2% in [4]; 0.189% (active) in assay [5]; 60.9% in [6]. Further, the growth in assay [7] was 12.4%; in assay [8] it was 14.7%; in [9], -67.4% (active); in [10], 7.29% (active).

On to `Cc1c(Cl)cccc1C(=O)Nc1nc2c(s1)CN(C(=O)c1ccc(C(F)(F)F)cc1)CC2`, for which the growth in assay [1] is 33.7%; in [2] it was 50.9%; in [3] it was 45.2%; in [4], 41.8%; in [5], 0.935% (active); in assay [6], 35.9%. In addition, the growth was 11.4% in assay [7], 25.5% in [8], 40.3% in assay [9] and 6.86% (active) in [10].

With `N#CSc1c[nH]c2cccc(/C=C/C(=O)/C=C(O)/C=C/c3cccc4[nH]cc(SC#N)c34)c12`, the growth in [1] was -36.8% (active); in [2], -73.1% (active); in assay [3], -47.5% (active); in assay [4], -32.6% (active); in assay [5], -22.9% (active); in [6] it was -72% (active). Besides, the growth is -68.2% (active) in [7], -69.7% (active) in [8], -60.3% (active) in assay [9] and -77.7% (active) in assay [10].

Consider `COc1ccc(/C=C/C(=O)c2cc(OC)c(OC)c(OC)c2)cc1OCC(=O)Nc1nc2ccc(OC(F)(F)F)cc2s1`, for which the growth in assay [1] is 11.5%; in assay [2], 40.6%; in assay [3] it was 4.88% (active); in [4], -53.3% (active); in assay [5], -22.9% (active); in [6], 54.9%. Besides, the growth in [7] is -35.5% (active); in assay [8] it was 14.7%; in [9], 58.9%; in [10] it was 77%.

On to `CN1CCN(Cc2ccc(NC(=O)c3cncc(C#Cc4cnc5ccc(Cl)nn45)c3)cc2C(F)(F)F)CC1`, for which the growth in [1] is -29.5% (active); in assay [2], -58.3% (active); in assay [3], -14.2% (active); in assay [4], -15.7% (active); in assay [5] it was -47.3% (active); in assay [6], -16.3% (active). Besides, the growth was -12.8% (active) in [7], 4.24% (active) in assay [8], -53% (active) in [9] and -46.1% (active) in [10].

On to `c1nc2ccc(-c3cc4ccc5[nH]ncc5c4c4c3CCCC4)cc2[nH]1`, for which the growth in [1] is 78.8%; in [2], 57.1%; in assay [3], 41%; in assay [4] it was 74.3%; in [5], 63.1%; in assay [6], 66%. Also, the growth in assay [7] was 37.5%; in [8] it was 65.1%; in [9], 43.6%; in assay [10], 52.2%.

On to `Cc1ccc(C2CC(c3nc(-c4ccc(Cl)cc4)oc3C)=NN2C(=O)c2ccncc2)cc1` (stereo not given), for which the growth in [1] was 85.8%; in assay [2] it was 88.3%; in [3], 93.3%; in [4], 99.3%; in [5] it was 92.7%; in assay [6], 80%. Moreover, the growth was 80.8% in [7], 84.4% in [8], 79.5% in [9] and 107% in assay [10].

For `C=CCN1C(=O)c2cccc3c(N4CCOCC4)ccc(c23)C1=O`, the growth in assay [1] is 8.01% (active); in assay [2] it was -2.43% (active); in [3], -56.6% (active); in [4], 26.4%; in [5] it was 8.52% (active); in assay [6] it was 21.1%. The growth was -1.11% (active) in assay [7], 3.05% (active) in assay [8], 26.2% in assay [9] and -21.8% (active) in [10].

Turning to `O=C1/C(=C\c2ccccn2)c2ccccc2N1c1c(Cl)cccc1Cl`, the growth in assay [1] is 13%; in [2], 25.2%; in [3], 61.4%; in assay [4], 23.3%; in assay [5], -29.3% (active); in assay [6] it was -7.93% (active). The growth in assay [7] was 36.8%; in assay [8], 50.3%; in assay [9] it was -81.4% (active); in [10], -16.1% (active).

Take `O=C(N/N=C/c1cc(Cl)ccc1O)c1ccccc1Nc1ccnc(C(F)(F)F)c1`: the growth was 37.9% in [1]; -1.12% (active) in assay [2]; 19.9% in assay [3]; 30.4% in assay [4]; 4.73% (active) in assay [5]; 14% in [6]. The growth was 50.9% in [7], 54.4% in [8], 27.2% in [9] and 14.1% in [10].

`CN(C)CCCNC(=O)c1cncnc1Nc1ccc(OCc2cccc(F)c2)c(Cl)c1`: the growth was 61.5% in [1]; 89% in assay [2]; 4.56% (active) in assay [3]; -56% (active) in assay [4]; -75.1% (active) in [5]; 24.6% in assay [6]. Moreover, the growth in assay [7] was -60.4% (active); in assay [8] it was -58% (active); in assay [9], -78.7% (active); in [10] it was -71.3% (active).

As to `CC(=C(c1ccc(OCCN2CCCCC2)cc1)c1ccc(OCCN2CCCCC2)cc1)c1ccc(Cl)cc1`, the growth in assay [1] is -82.4% (active); in [2], -73.4% (active); in assay [3] it was -97.2% (active); in assay [4], -82% (active); in [5], -82.4% (active); in [6], -82.9% (active). In addition, the growth was -76.9% (active) in assay [7], -81.7% (active) in assay [8], -90.9% (active) in assay [9] and -68.2% (active) in assay [10].
